# In the supplement of paper PMC3334620:
# In all, about 33,000 sequences were measured (“E-score (-0.5 to 0.5)”: median about -0.04, highest 2% from about 0.36 on). For the sample, the highest values were picked, then their nearest neighbours and some sequences at random.
# Molecular target: T1, Hmlalpha2 (UniProt P0CY09)
# T1 sequence: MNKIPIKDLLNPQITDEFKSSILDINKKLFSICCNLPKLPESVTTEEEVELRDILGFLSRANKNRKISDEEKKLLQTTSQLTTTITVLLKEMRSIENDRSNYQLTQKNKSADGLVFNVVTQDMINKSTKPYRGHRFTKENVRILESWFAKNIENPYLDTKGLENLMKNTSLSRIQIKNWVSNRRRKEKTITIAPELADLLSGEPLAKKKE
# Assay: PBM E-score (8-mer binding enrichment) (E-score (-0.5 to 0.5)); higher = stronger / more preferred TF binding
# Conditions: protein concentration: 200 nM; construct: GST-full length
# Outline: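 Universal all-10-mer Agilent arrays, fresh or stripped once, were converted to double-stranded form by primer extension. GST-tagged yeast transcription factors from PURExpress in vitro transcription/translation, full-length or DNA-binding domain only, were applied at about 100-200 nM and detected with fluorescent anti-GST. After masliner normalisation, the Universal PBM Analysis Suite scored each ungapped eight-base word together with its reverse complement by E-score.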
row,Sequence,PBM E-score
1,ACATGACT,0.307
2,GGCCCGAA,-0.135
3,GCGTAAGC,0.183
4,TATTAAAA,0.24
5,GATCTTTA,0.131
6,CGTGTTGA,0.446
7,CCACACAG,-0.0322
8,ACTTACAG,0.134
9,GGGCAGAA,0.0375
10,CGCCACAG,-0.0887
11,AAACACTC,0.109
12,TATACAGA,0.251
13,ATTCTACG,0.157
14,GTCAAGTA,0.201
15,ACACGCGT,0.43
16,CACGCGTG,0.374
17,AACCTCGA,-0.0213
18,AACCATGC,-0.0458
19,AATCGGTC,-0.081
20,CAGTGTAC,0.154
21,CCACATGG,-0.0738
22,CGGCGGCC,-0.188
23,AGTACATA,0.401
24,GAATTGAC,0.104
25,CGGATATC,-0.0199

row,Sequence,PBM E-score
1,CAACATGC,0.398
2,CAACACGC,0.367
3,TAATTAGA,0.167
4,CCGTAATA,0.159
5,AGCGTAAG,-0.106
6,AATACGCG,0.399
7,ACGTTATA,0.275
8,GGGAGAGA,-0.33
9,CAGCAGCG,0.0849
10,CATGTACC,0.287
11,CACTGTTA,0.0828
12,AACAGGTT,0.11
13,GGAAAAAC,0.0566
14,AATTTACA,0.431
15,CATTACAA,0.411
16,GTATTAGA,0.289
17,CTACACGA,0.451
18,AACATGTC,0.333
19,ACGCTTGC,-0.0163
20,GCGCGTAC,0.225
21,CGTAATCC,0.309
22,AAAGCGAG,0.107
23,ACTTAACT,0.159
24,CGGAGGCC,-0.334
25,ATTGATGG,0.08

row,Sequence,PBM E-score
1,TATCAAAA,0.173
2,GTGTACAA,0.439
3,CAGCCTTC,-0.301
4,CGTGTACC,0.326
5,CCCATGGA,-0.1
6,ATCACGAT,-0.0443
7,CCGGTGCC,-0.378
8,AGTGTTCA,0.00891
9,AGGGTGTA,0.186
10,TAAATGTA,0.38
11,AAAATTGG,-0.167
12,GCAGCTCA,-0.181
13,AGGTCTGG,-0.101
14,AATACATG,0.482
15,CACACCAG,-0.011
16,TACTTACA,0.379
17,CCCTTGCC,-0.285
18,ATGTTGTG,0.362
19,AGTTTACC,0.075
20,AATCATGG,0.0457
21,ATATCTCG,-0.151
22,TGATTAAA,0.133
23,CGTGTAGA,0.482
24,ACATAACC,0.222
25,ATATTACC,0.187

row,Sequence,PBM E-score
1,GTCTTGTA,0.306
2,CGATTACA,0.461
3,ATGTAAAA,0.474
4,AGAACTAA,0.189
5,AAACATAT,0.311
6,ACGTACAA,0.273
7,ACACGCCC,0.371
8,AGTGGATG,-0.0671
9,CAAGAGCA,-0.00496
10,AAGTAATG,0.196
11,TCGGAGCA,-0.279
12,TCATAGCA,-0.0434
13,ATGTGCTA,0.0958
14,ACATAACT,0.325
15,GGAGTGTA,0.18
16,ACAACAAG,0.298
17,AAGAGATG,-0.0147
18,AGGTTGGG,-0.0364
19,GAGTGTAA,0.295
20,ACTACAAG,0.267
21,CCTCCCCA,-0.233
22,ACATTACG,0.336
23,ACTACTTG,0.154
24,CACTCGCA,0.0187
25,TCATCCCA,-0.231

row,Sequence,PBM E-score
1,AACACGTA,0.41
2,ACAACAGG,0.155
3,AAGTGTAC,0.0982
4,ACTCTCCT,-0.223
5,AGATGTTC,0.0875
6,AAACGTGT,0.375
7,ACACGGAT,0.36
8,ACTCTACC,-0.0519
9,GCCTAGAA,-0.187
10,CCACACCA,0.0331
11,AGCGTGTA,0.472
12,AACACGCT,0.387
13,GTTATGCA,0.00491
14,GTTATGAA,0.186
15,AACGTAAA,0.325
16,CCAACACC,-0.206
17,CACACAGA,0.221
18,GAAGGCCA,-0.38
19,AATTACGG,-0.0144
20,AGTGTTAG,0.0767
21,ACAGTGTA,0.244
22,GGCATGGA,-0.113
23,CTTGCTTC,0.0506
24,ATAATACG,0.239
25,GGATTACC,-0.00329

row,Sequence,PBM E-score
1,CGTCCATA,0.0125
2,TATGTTCA,0.316
3,GAACCACA,0.0162
4,AATGTATC,0.284
5,CCTGCGGC,-0.341
6,GATGTGTA,0.38
7,CACATTAG,-0.078
8,CCATGATC,-0.128
9,CTTACAGA,0.0289
10,GGTATGTA,0.4
11,AACATTTA,0.242
12,AGCCTCCT,-0.16
13,ACTTTACT,0.109
14,CGGTTACG,0.0305
15,ACCCTTAA,-0.0263
16,AAGTCGCG,0.111
17,GTACACGA,0.425
18,CCGTGTCA,0.351
19,ATGTGTCA,0.261
20,GCGCGAAA,0.189
21,AAGCGTGG,-0.0995
22,ATCTTGTA,0.383
23,CGTGTATC,0.332
24,AACAACAT,0.385
25,GGATGTCA,0.133

row,Sequence,PBM E-score
1,ATAGAACA,0.164
2,GCGCAAGA,-0.0432
3,TGTACAAA,0.422
4,CTCATGGA,-0.142
5,GTTACACA,0.435
6,GAAGCTAA,-0.0677
7,CTCTAGAG,-0.148
8,TAATGTAA,0.431
9,TAGATATA,0.0377
10,GAATTACC,0.107
11,CGCGTGTA,0.458
12,CACATTAC,0.375
13,ATCTACAT,0.452
14,AAACACCA,-0.0494
15,ATGTTAGA,0.358
16,ATATGTGA,0.234
17,ATAGATTA,0.151
18,CTCACATA,0.0587
19,ACTTGTAC,0.12
20,CTTGGTCC,-0.159
21,AGACTGGA,-0.0528
22,ACCCGAGA,-0.255
23,AATTACGA,0.338
24,AAAACATC,0.311
25,ACACGTTC,0.303
